Screening data deposited in PubChem by National Center for Advancing Translational Sciences (NCATS).
Shiga toxin inh: Shiga toxin inhibition | Vero cells, Shiga toxin protein synthesis inhibition reporter | inhibition, % at 38.7 µM | actives 9.2% (n = 290,000); in the data active means inhibition mostly above about 28%, no sharp cut-off; inactive means mostly below about 43%; further: 0% is about no effect
LmPK inh: inhibitors of Leishmania mexicana pyruvate kinase. Q27686. purified LmPK, Kinase-Glo ATP luminescence, 1 h. Potency, µM (doses to about 57.5 µM), without a hit: at the top dose activity change, negative = inhibition, most hits filed as inhibitors. actives 0.37% (n = 290,000); further: potency means the concentration at half of the fitted maximal effect; on the % scale 0 is the no-effect control and ±100 the full control effect
Target sequence (Q27686 whole entry, looked up): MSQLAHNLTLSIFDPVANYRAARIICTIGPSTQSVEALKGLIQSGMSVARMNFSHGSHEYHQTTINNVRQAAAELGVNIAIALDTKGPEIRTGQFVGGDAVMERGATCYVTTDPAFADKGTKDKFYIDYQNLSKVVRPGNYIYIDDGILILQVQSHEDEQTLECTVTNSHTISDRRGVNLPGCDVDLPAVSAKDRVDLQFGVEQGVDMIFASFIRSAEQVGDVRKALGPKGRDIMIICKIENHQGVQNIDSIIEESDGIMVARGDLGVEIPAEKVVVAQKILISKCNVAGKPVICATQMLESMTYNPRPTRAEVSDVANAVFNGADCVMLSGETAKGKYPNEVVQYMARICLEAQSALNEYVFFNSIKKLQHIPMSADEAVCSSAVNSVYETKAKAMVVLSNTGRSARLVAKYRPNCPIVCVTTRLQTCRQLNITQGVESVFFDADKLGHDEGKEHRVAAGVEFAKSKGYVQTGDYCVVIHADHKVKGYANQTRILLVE
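0.1 nM LmPK, 0.5 mM PEP, 0.1 mM ADP; 50 mM imidazole pH 7.2, 7 mM MgCl2, 50 mM KCl; 1 h RT. Kinase-Glo luminescence readout, normalized to no-enzyme (full inhibition) and uninhibited wells.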
RE007 growth inh: less growth of the S. pombe RE007 Vpr strain | Potency, µM (doses to about 92.2 µM), for inactives: at the highest dose activity change, negative = less growth, hits mostly inhibitors | AID 651644 | actives 0.21% (n = 360,000) | S. pombe RE007 Vpr strain, BacTiter-Glo ATP luminescence, 24 h; active means well fitted falling curve with a large enough effect; inconclusive means small, poorly fitted or top-dose-only effect; inactive means no such curve, though single readings can be large or run the other way; further: potency means the concentration at half of the fitted maximal effect; on the % scale 0 is the no-effect control and ±100 the full control effect; nearly all actives have a fitted effect of over 50% in size
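Fission yeast RE007 carrying one integrated HIV-1 vpr copy, seeded at OD 0.01 in PMG+AL medium with 23 nL pinned compound. Grown 24 h at 30 degrees; viability read by BacTiter-Glo luminescence after 5 min.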
TbPYK inhibitor: inhibitors of Trypanosoma brucei pyruvate kinase; Q57TT1; TbPYK enzyme, Kinase-Glo Plus ATP luminescence, 45 min; Potency, µM (top dose mostly 76.8 µM), for the others: at the top dose activity, negative = inhibition, most hits filed as inhibitors; actives 0.12% (n = 410,000); further: potency means the concentration at half of the fitted maximal effect; on the % scale 0 is the no-effect control and ±100 the full control effect; nearly all actives have a fitted effect of over 50% in size
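In this concentration-response screen, enzyme-free wells defined baseline while DMSO plates tracked drift. Each reaction combined TbPYK, substrate, compound and 130 uM ADP for 45 min at room temperature. Kinase-Glo Plus luminescence gave the signal.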
Cycloheximide cs: counter-screen for Shiga toxin inhibitors: cycloheximide protein synthesis inhibition. cell reporter, cycloheximide protein synthesis inhibition counterscreen. max response, %. actives 12% (n = 300,000). AID 2314; in the data active means max response mostly above about 13%, no sharp cut-off; inactive means mostly below about 14%; further: read at 38.3 µM for the half of the compounds with a filed dose; 0% is about no effect
FBPA Giardia inh: inhibitors of Giardia lamblia fructose-1,6-bisphosphate aldolase | A8B2U2 | actives 0.71% (n = 290,000) | purified Giardia FBPA | Potency, µM (top dose mostly 59.6 µM), without a hit: at the top dose activity, negative = inhibition, most hits filed as inhibitors | AID 2451; further: potency means the concentration at half of the fitted maximal effect; on the % scale 0 is the no-effect control and ±100 the full control effect; nearly all actives have a fitted effect of over 55% in size
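40 nM FBPA preincubated 10 min at RT with compound (up to 57.5 uM final), then substrate plus GAPDH/TPI/NAD/arsenate coupling and diaphorase/resazurin added. Fluorescence read after 20 min at RT, 525/598 nm.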
* = called active by the depositor; [ ] = dose if it differs, or a comment. Many of the other results were omitted from the sample, so hits are more common in it than they were. Unless noted, the call rests on the fitted dose curve; in most records, active means well fitted curve in the direction sought with a large enough effect; inconclusive means small, poorly fitted or top-dose-only effect, or another doubt; inactive means no such curve, though single readings can be large; an effect the other way counts as inactive or inconclusive.

Cc1nn(-c2cccc(C(F)(F)F)c2)c(=O)c2ccccc12 was read as LmPK inh 8.7%, RE007 growth inh 3.0%, TbPYK inhibitor 0.1%, Cycloheximide cs 15.6* and FBPA Giardia inh -4.5%.
For CCCNC(=O)C1(C)CCCN(Cc2cc(-c3ccccc3)n(C)n2)C1 (configuration not stated) the results were RE007 growth inh inconclusive and TbPYK inhibitor -0.5%.
Cc1nc(NC(=O)Nc2ccc(Cl)cc2)sc1C was read as Shiga toxin inh 40.5*, LmPK inh -9.3%, RE007 growth inh -3.4%, TbPYK inhibitor 4.5%, Cycloheximide cs 26.6* and FBPA Giardia inh 3.4%.
For COc1ccc2cnn(CCOc3cc(C)ccc3C(C)C)c(=O)c2c1OC the results were Shiga toxin inh 19.8, LmPK inh 2.9%, RE007 growth inh 9.1%, TbPYK inhibitor 2.1%, Cycloheximide cs -2.0 and FBPA Giardia inh -4.0%.
Screening Cc1nc2ccc(NC(=O)c3ccco3)cc2nc1C returned Shiga toxin inh 58.9*, LmPK inh -6.7%, RE007 growth inh -12.3%, TbPYK inhibitor 2.4%, Cycloheximide cs 17.3* and FBPA Giardia inh -7.9%.
`CCOC(=S)SCC(=O)Nc1nc(C)c(C)s1` gave Shiga toxin inh 48.8*, LmPK inh 3.3%, RE007 growth inh 8.0%, TbPYK inhibitor -4.2%, Cycloheximide cs 24.2* and FBPA Giardia inh -11.8%.
For Cc1ccc(NC(=O)Nc2nnc(SCC(=O)N(C(C)C)C(C)C)s2)cc1 the results were TbPYK inhibitor 0.0%.
Screening COc1ccc(OC)c(-c2nnc3n2N=C(c2c(OC)cccc2OC)CS3)c1 returned Shiga toxin inh -5.0, Cycloheximide cs 0.7 and FBPA Giardia inh 3.2%.
`O=C(Nc1c(F)cc(F)cc1Br)c1cc(-c2ccco2)on1` gave Shiga toxin inh -5.7, LmPK inh -2.0%, RE007 growth inh -7.1%, TbPYK inhibitor -1.4%, Cycloheximide cs 11.7 and FBPA Giardia inh 4.3%.
O=C(CCc1nc2ccccc2c(=O)[nH]1)Nc1nnc(SCc2ccc(F)cc2)s1 was read as RE007 growth inh -0.1% and TbPYK inhibitor -0.8%.
Screening Cc1ccccc1S(=O)(=O)Oc1ccc2ccc(O)cc2c1 returned LmPK inh 11.8%, RE007 growth inh 0.1%, TbPYK inhibitor -2.3%, Cycloheximide cs 32.5* and FBPA Giardia inh -21.8%.
Screening CC[C@@H]([C@H](C)O)n1ncn(-c2ccc(N3CCN(c4ccc(OCC5CO[C@@](Cn6cncn6)(c6ccc(F)cc6F)C5)cc4)CC3)cc2)c1=O (some centres not stated) returned TbPYK inhibitor 16.7%.
CNc1cc(Cl)nc(SC)n1 was read as Shiga toxin inh 18.0, LmPK inh -3.1%, RE007 growth inh -14.4%, TbPYK inhibitor 0.1%, Cycloheximide cs 1.0 and FBPA Giardia inh 2.1%.
For O=C(NCCc1ccccc1)c1ccc(Cl)c([N+](=O)[O-])c1 the results were Shiga toxin inh 135.9*, LmPK inh 3.1%, RE007 growth inh 6.0%, TbPYK inhibitor -1.1%, Cycloheximide cs 64.4* and FBPA Giardia inh -1.6%.
`CCOc1cc(C2c3c(n[nH]c3C)C(=O)N2c2ccc(Br)cc2)ccc1O` (configuration not stated) gave Shiga toxin inh 38.0*, LmPK inh 0.8%, RE007 growth inh -8.7%, TbPYK inhibitor 2.3%, Cycloheximide cs 31.1* and FBPA Giardia inh -5.3%.
For COc1ccccc1C(=O)NC(=O)CSc1nnnn1C the results were RE007 growth inh 3.3% and TbPYK inhibitor 2.8%.
Screening CCOc1ccccc1CNC(=O)c1ccc(Cn2c(SCc3ccccc3)nc3cccnc32)cc1 returned TbPYK inhibitor -5.6%.
O=C(Nc1ccccc1C(F)(F)F)c1cc(-c2ccco2)on1 was read as Shiga toxin inh 57.8*, LmPK inh -12.6%, RE007 growth inh -20.0%, TbPYK inhibitor 0.0%, Cycloheximide cs 11.8 and FBPA Giardia inh -1.4%.
COc1ccccc1-n1cnnc1SCC(=O)c1cc(C)n(Cc2cccs2)c1C was read as Shiga toxin inh 37.8*, LmPK inh -0.2%, RE007 growth inh -2.9%, TbPYK inhibitor -7.8%, Cycloheximide cs 39.0* and FBPA Giardia inh 5.5%.
Screening COc1ccccc1OCc1csc(NC(=O)c2ccco2)n1 returned Shiga toxin inh 98.0*, LmPK inh -1.6%, RE007 growth inh -12.7%, TbPYK inhibitor -12.9%, Cycloheximide cs 53.1* and FBPA Giardia inh 1.3%.
CCSc1nnc(NC(=O)c2cc3c(s2)CCCC3)s1 was read as Shiga toxin inh 10.9, LmPK inh 8.4%, RE007 growth inh -12.7%, TbPYK inhibitor 1.4%, Cycloheximide cs 25.2 and FBPA Giardia inh 1.5%.
For O=C(Nc1ccc(F)cc1F)c1ccc2ncsc2c1 the results were Shiga toxin inh 97.2*, LmPK inh -2.5%, RE007 growth inh 1.0%, TbPYK inhibitor -3.5%, Cycloheximide cs 62.9* and FBPA Giardia inh -2.4%.
`Cc1ccc([N+](=O)[O-])cc1NC(=O)C1CCCC1` gave Shiga toxin inh -11.8, LmPK inh -0.3%, RE007 growth inh 0.6%, TbPYK inhibitor 0.4%, Cycloheximide cs -2.7 and FBPA Giardia inh -2.7%.
Screening COc1ccc(C(=O)C2CCCN(C(=O)c3ccccc3C(C)=O)C2)cc1F (configuration not stated) returned Shiga toxin inh 54.2, LmPK inh 4.7%, RE007 growth inh 2.1%, TbPYK inhibitor -1.4%, Cycloheximide cs 30.1* and FBPA Giardia inh 1.0%.
CC(NC(=O)/C=C/c1ccco1)c1nc2ccccc2n1Cc1cccc(Cl)c1 (configuration not stated) was read as Shiga toxin inh 66.6*, LmPK inh 2.3%, RE007 growth inh -0.4%, TbPYK inhibitor -12.6%, Cycloheximide cs 53.7* and FBPA Giardia inh -0.3%.
For Cc1ccc(NCCC(=O)c2ccccc2)cc1Cl the results were Shiga toxin inh 42.6*, LmPK inh 1.9%, RE007 growth inh -17.9%, TbPYK inhibitor -2.0%, Cycloheximide cs 15.1* and FBPA Giardia inh -7.2%.
`Cc1cc(C(=O)CSc2ccc(Cl)cc2)cc(C)c1OC(=S)N(C)C` gave Shiga toxin inh 89.8*, LmPK inh 7.7%, RE007 growth inh -2.1%, TbPYK inhibitor 4.0%, Cycloheximide cs 35.6* and FBPA Giardia inh 1.2%.
Screening CC(C)CC(NC(=O)c1ccc(Cl)cc1Cl)C(=O)O (configuration not stated) returned Shiga toxin inh -24.5, LmPK inh 0.8%, RE007 growth inh 17.5%, TbPYK inhibitor 0.6%, Cycloheximide cs -4.0 and FBPA Giardia inh -0.5%.
For Clc1ccc(/C=N/N2CCN(Cc3ccccc3Cl)CC2)cc1 the results were Shiga toxin inh -3.8, LmPK inh 6.5%, RE007 growth inh inconclusive, TbPYK inhibitor -1.6%, Cycloheximide cs 8.5 and FBPA Giardia inh 0.3%.
